# Source: PubChem BioAssay
# T cruzi growth-1: inhibitors of T. cruzi proliferation. T. cruzi beta-gal in NIH3T3, GalScreen luminescence, 90 h. inhibition, % at 8.34 µM. 77,000 tested, 5.9% active. AID 624255;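 active = mean inhibition above about 93%, with at least 55% of replicates each passing it, limit read from the data, passing the limit was not always enough; inconclusive = only one of those two conditions holds; inactive = neither condition holds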
# C diff growth: inhibitors of Clostridium difficile growth. 86,000 tested, 0.25% active. growth activity, negative = inhibition, % at 16 µg/mL (by protocol). Clostridium difficile clinical isolate growth, OD600, 24 h; active compounds read low. AID 1259249;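 active = mean growth activity at or below -80% and every replicate also at or below -80%; inconclusive = mean at or below -80% but some replicate above -80%; inactive = mean growth activity above -80%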;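 also: 0% = DMSO wells and -100% = levofloxacin 16 µg/mL wells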
# Pf Dd2 growth: inhibitors of Plasmodium falciparum Dd2 growth; P. falciparum Dd2 growth, SYBR Green, 72 h; active compounds read low; activity change, % at 10 µM; 94,000 tested, 2.3% active; AID 1159554; in the data active = activity change below about -80%; inconclusive = no clear call, values can overlap the other calls
# T cruzi growth-2: inhibitors of T. cruzi proliferation | shares compounds with T cruzi growth-1 | T. cruzi beta-gal in NIH3T3, GalScreen luminescence, 90 h | inhibition, % at 8.35 µM | 5,600 tested, 72% active | AID 651739;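 active = mean replicate inhibition above about 95% and at least 55% of replicates individually reaching it, limit read from the data; inconclusive = only one of the two criteria is met; inactive = neither criterion is met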
# T cruzi growth-3: blocks T. cruzi growth in NIH3T3 host cells | shares compounds with T cruzi growth-1 | T. cruzi beta-gal in NIH3T3, GalScreen luminescence, 90 h | inhibition, % at 2.09 µM | 5,600 tested, 21% active | AID 651740;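 active = mean inhibition above about 95%, with at least 55% of replicates also reaching it, limit read from the data; inconclusive = meets just one of the two conditions; inactive = meets neither condition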;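 also: plate controls were neutral control median for no effect and positive control median for full effect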
# 3T3 cytotox: cytotoxicity in mouse NIH/3T3 fibroblasts; 5,600 tested, 14% active; NIH/3T3 viability, CellTiter-Glo ATP luminescence, 90 h; shares compounds with T cruzi growth-1; cytotoxicity (signal decrease), % at 8.35 µM;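 active = mean signal decrease across replicates above about 35% based on untreated-well scatter, with enough replicates individually passing, limit read from the data; inconclusive = no rule stated though some were filed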;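 also: 0% = median of neutral control wells and 100% = median of positive control wells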
# 3T3 cytotox 2: NIH/3T3 (mouse) viability loss | shares compounds with T cruzi growth-1 | inhibition, % at 24.9 µM | 5,600 tested, 56% active | NIH/3T3 viability, CellTiter-Glo ATP luminescence, 90 h;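 active = mean loss of cell viability signal at or above a set limit, and enough replicates individually reaching it; inconclusive = meets only the mean limit or only the replicate share; inactive = meets neither condition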;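 also: 0% = median of neutral control wells and 100% = median of positive control wells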
# Active calls of the source: *; ? = inconclusive; nt = not tested or not shown; ! = not confirmed by another sample. Sampled rows, rich in hits. Any-hit rate of the full collection: about 6.7%.
SMILES,T cruzi growth-1,C diff growth,Pf Dd2 growth,T cruzi growth-2,T cruzi growth-3,3T3 cytotox,3T3 cytotox 2
C[C@H]1CN([C@@H](C)CO)C(=O)c2cc(NC(=O)Cc3cn(C)c4ccccc34)ccc2O[C@H]1CN(C)CC1CC1,26,0,-5,nt,nt,nt,nt
CCCNC(=O)N1CC2(CCN(C)CC2)c2c(n(C)c3cc(OC)ccc23)[C@@H]1CO,nt,nt,33,nt,nt,nt,nt
COc1ccc(-c2ccc3c(c2)O[C@@H](CN(C)CC2CC2)[C@@H](C)CN([C@H](C)CO)S3(=O)=O)cc1,37,4,-38,nt,nt,nt,nt
COc1ccc2c3c(n(C)c2c1)[C@H](CO)N(C(=O)Nc1ccccc1F)CC31CCN(C(=O)c2ccccc2)CC1,nt,1,-76,nt,nt,nt,nt
O=C(CN1CCOCC1)N1CCCCN2[C@H](CO)[C@@H](c3ccc(C#Cc4ccccc4)cc3)[C@@H]2C1,64,-2,-1,nt,nt,nt,nt
C/C=C/c1ccc([C@@H]2[C@H](CO)N(C(C)=O)C23CN(C(=O)NC2CCCC2)C3)cc1,nt,0,3,nt,nt,nt,nt
C[C@H](CO)N1C[C@H](C)[C@H](CN(C)Cc2cccnc2)Oc2cc(-c3ccncc3)ccc2S1(=O)=O,71,6,2,nt,nt,nt,nt
C[C@@H]1CN([C@H](C)CO)S(=O)(=O)c2ccc(C#Cc3ccccc3)cc2O[C@@H]1CN(C)C,28,9,-65,nt,nt,nt,nt
C[C@@H]1CCCCO[C@@H](CN(C)S(=O)(=O)c2cccs2)[C@@H](C)CN([C@H](C)CO)C(=O)c2cc(NS(=O)(=O)c3ccccc3)ccc2O1,-13,-3,-29,nt,nt,nt,nt
O=C(NC[C@H]1[C@H](c2ccccc2)[C@H](CO)N1Cc1cccnc1)c1ccccn1,49,-3,-23,nt,nt,nt,nt
COc1cccc(S(=O)(=O)N(C)C[C@H]2OCc3cn(nn3)CCCC(=O)N([C@@H](C)CO)C[C@@H]2C)c1,116*!,1,9,18,10,-8,-7
COc1ccc(-c2ccc([C@H]3[C@@H](C#N)N(C(=O)C4CCCC4)[C@@H]3CO)cc2)cc1,106*,10,-45,78,24,12,14
C[C@H]1CCCCO[C@@H](CN(C)C(=O)Nc2ccc(C(F)(F)F)cc2)[C@@H](C)CN([C@@H](C)CO)C(=O)c2cc(NC(=O)Nc3ccc(C(F)(F)F)cc3)ccc2O1,126*,2,8,109*,111*,-7,6
COc1ccccc1NC(=O)N[C@H]1CC[C@@H](CCn2cc(-c3ccccc3OC)nn2)O[C@@H]1CO,137*,-5,-22,47,40,-2,23
C[C@@H]1CCCCO[C@@H](CN(C)CC2CCCCC2)[C@@H](C)CN([C@H](C)CO)C(=O)c2cc(NC(=O)Nc3cccc4ccccc34)ccc2O1,?,10,-33,105*,105*,18,36*
C[C@H](CO)N1C[C@H](C)[C@@H](CN(C)Cc2ccc(C(F)(F)F)cc2)OCCCC[C@H](C)Oc2ccc(N(C)C)cc2C1=O,108*,19,-20,111*,95,-8,97*
Cc1noc(C)c1S(=O)(=O)N(C)C[C@H]1OCCCC[C@@H](C)Oc2ccc(NC(=O)C3CCCCC3)cc2C(=O)N([C@@H](C)CO)C[C@H]1C,45,5,-48,nt,nt,nt,nt
COc1ccccc1NC(=O)N[C@H]1CC[C@H](CCn2cc(-c3ccccc3)nn2)O[C@@H]1CO,29,-3,-19,nt,nt,nt,nt
COc1ccc(-c2ccc3n(c2=O)C[C@@H]2[C@@H](CO)[C@H](C(=O)N(C)C)N(CC4CCCC4)[C@H]32)cc1,-4,-4,nt,nt,nt,nt,nt
C[C@H]1CCCCO[C@H](CN(C)S(=O)(=O)c2ccccc2)[C@@H](C)CN([C@@H](C)CO)C(=O)c2cc(NC(=O)Nc3ccccc3)ccc2O1,14,nt,-69,nt,nt,nt,nt
C[C@H]1CN([C@@H](C)CO)C(=O)c2cc(C3=CCCCC3)cnc2O[C@@H]1CN(C)CC1CCCC1,nt,6,-47,nt,nt,nt,nt
Cc1noc(C)c1S(=O)(=O)N(C)C[C@@H]1Oc2ccc(NS(=O)(=O)c3ccccc3)cc2CC(=O)N([C@H](C)CO)C[C@H]1C,15,-9,12,nt,nt,nt,nt
CCC(=O)N1[C@@H]2c3cccc(=O)n3C[C@@H]2[C@@H](CO)[C@@H]1C(=O)NC1CCCCC1,40,-1,5,nt,nt,nt,nt
CN(C)C(=O)c1ccc(-c2ccc([C@@H]3[C@H]4CN(C(=O)C5CCC5)CCCCN4[C@H]3CO)cc2)cc1,101*,-10,-9,95*,44,33,38*
O=C(C[C@H]1C[C@@H]2c3cc(NC(=O)c4cccnc4)ccc3O[C@@H]2[C@@H](CO)O1)NC1CCCC1,nt,-7,-1,nt,nt,nt,nt
SMILES,T cruzi growth-1,C diff growth,Pf Dd2 growth,T cruzi growth-2,T cruzi growth-3,3T3 cytotox,3T3 cytotox 2
C[C@@H]1CN([C@@H](C)CO)S(=O)(=O)c2ccc(C#CC3CCCC3)cc2O[C@@H]1CN(C)C(=O)Cc1ccncc1,122*,-1,-32,97*,79,13,62*
C[C@H]1CCCCO[C@H](CN(C)S(=O)(=O)c2ccccc2)[C@@H](C)CN([C@@H](C)CO)C(=O)c2cc(NS(=O)(=O)c3ccc(F)cc3)ccc2O1,97*,-9,-66,110*,70,19,9
CC(C)(O)C#Cc1ccc([C@H]2[C@@H](CO)N3CCCCN(C(=O)c4ccc(F)cc4)C[C@H]23)cc1,112*,-1,-69,48,13,-13,-7
CCCNC(=O)N1CC2(C1)CN(S(C)(=O)=O)[C@@H](CO)c1c2c2ccc(OC)cc2n1C,nt,-10,43,nt,nt,nt,nt
C[C@@H](O)C#Cc1ccc([C@H]2[C@H]3CN(S(=O)(=O)c4ccccc4)CCCCN3[C@H]2CO)cc1,73,-6,?,nt,nt,nt,nt
CN(C)C(=O)C[C@H]1C[C@H]2c3cc(NC(=O)C4CCC4)ccc3O[C@H]2[C@@H](CO)O1,17,-3,15,nt,nt,nt,nt
COc1cccc(-c2ccc3c(c2)[C@@H]2[C@@H](CCN2C(=O)Cc2ccccc2)[C@@H](CO)N3)c1,17,-28,1,nt,nt,nt,nt
Cc1ccc(S(=O)(=O)N(C)C[C@H]2OCCCC[C@H](C)Oc3ccc(NC(=O)Nc4ccc(C(F)(F)F)cc4)cc3C(=O)N([C@H](C)CO)C[C@H]2C)cc1,nt,3,-74,nt,nt,nt,nt
C[C@@H]1CN([C@H](C)CO)C(=O)c2ccccc2-c2ccccc2CO[C@@H]1CN(C)Cc1ccc(O)cc1,-52,nt,-44,nt,nt,nt,nt
CN(C)C(=O)c1ccc(-c2ccc3c(c2)[C@H]2[C@H](CCN2C(=O)C2CCCCC2)[C@@H](CO)N3C)cc1,nt,14,-64,nt,nt,nt,nt
C[C@@H]1CCCCO[C@H](CN(C)C(=O)Nc2ccc3c(c2)OCO3)[C@H](C)CN([C@@H](C)CO)C(=O)c2cc(NS(C)(=O)=O)ccc2O1,-2,1,-4,nt,nt,nt,nt
CCC(=O)N1C[C@H](O)COC[C@H]2O[C@@H](CC(=O)NCC3CCCCC3)CC[C@@H]21,71,2,-15,nt,nt,nt,nt
